Most compounds without a hit are left out; they make up all but 2.2% or so of the library.
FUS yeast rescue: qHTS for Suppressors of FUS Proteinopathy: Primary screen using FUS-linked yeast assay; S. cerevisiae FUS-expressing, growth rescue, OD600, 24 h; Potency, µM (doses to about 76.6 µM), usual class: activators; hit rate 0.24% among 390,000;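 also: plate controls were DMSO vehicle for no effect and reference control for full effect; nearly all actives have a fitted effect of over 55% in size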
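Toxicity suppression screen in FUS-yeast. Cells induced with 2% galactose, starting OD 0.005, treated 24hr at 30C with compounds at multiple final concentrations; growth by OD600.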
aSyn rescue: qHTS of alpha-syn Inhibitors; Yeast expressing alpha-synuclein, growth rescue, BacTiter-Glo, 24 h; Potency, µM (titrated, usually from 46.1 µM), for inactives: top-dose growth rescue (activation), most hits filed as activators; hit rate 0.14% among 370,000; AID 652106, 2013; also: % of control where 0% means no effect; nearly all actives have a fitted effect of over 65% in size
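Readout is rescue of growth in alpha-synuclein-expressing yeast, so inhibitors of toxicity appear as activators. Growth after 24 hr at 30 deg C in galactose medium is quantified by luminescence.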
Mito fusion act: qHTS Assay for Small Molecule Inhibitors of Mitochondrial Division or Activators of Mitochondrial Fusion; S. cerevisiae fusion-defective mutant growth rescue, CellTiterGlo 48 h; Potency, µM (top dose mostly 46.1 µM), inactives show at the highest dose growth rescue (activation), usual class: activators; hit rate 0.23% among 320,000; AID 485298, 2010; also: % of control where 0% means no effect; nearly all actives have a fitted effect of over 45% in size
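Temperature-sensitive fusion-defective S. cerevisiae (e.g. fzo1-1, mgm1-5) were grown with compound in YPEG medium (3% ethanol, 3% glycerol) for 48 hours at 37C. Growth rescue was measured as viability by CellTiterGlo luminescence after 10 minutes at ambient.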
TDP43 rescue: qHTS of TDP-43 Inhibitors; TDP-43 expressing yeast growth rescue, BacTiter-Glo, 24 h; Potency, µM (highest dose often 46.1 µM), without a hit: top-dose growth rescue (activation), most hits filed as activators; AID 652104, 2013; hit rate 1.8% among 410,000; also: % of control where 0% means no effect; nearly all actives have a fitted effect of over 50% in size
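In this qHTS, compounds that restore growth of yeast expressing TDP-43 appear as activators. Cells (OD600=0.02, galactose medium, raffinose-pregrown) are incubated with compound 24 hr at 30 deg C and growth is quantified by BacTiter-Glo.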
Abeta yeast res: qHTS for compounds that reverse cellular toxicity of Amyloid beta (A-beta) peptide in yeast: Primary Screen | yeast expressing A-beta42, growth rescue, OD600, 48 h; response scale: 0% DMSO, 100% iron-clioquinol control | Potency, µM (highest dose often 46.1 µM), actives largely listed as activators | hit rate 0.063% among 410,000 | AID 1347071, 2019; also: nearly all actives have a fitted effect of over 55% in size
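Yeast growth medium received pinned compounds, then yeast cells expressing toxic A-beta were added; plates incubated at 30 C for 48 hr. Growth read as absorbance at 600 nm, normalized to DMSO and equimolar FeCl3 plus clioquinol controls.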
Active calls of the source: *; i = inactive; ? = inconclusive; / = no result shown. Calls follow the shape of the dose curve; as a rule, active = well fitted curve in the direction sought with a large enough effect; inconclusive = small, poorly fitted or top-dose-only effect, or another doubt; inactive = no such curve, though single readings can be large; an effect the other way counts as inactive or inconclusive. Potency is read from the fitted curve at half-maximal effect.

SMILES | FUS yeast rescue | aSyn rescue | Mito fusion act | TDP43 rescue | Abeta yeast res
Cc1ccnc(SCc2cc(=O)c(OC(=O)c3ccc([N+](=O)[O-])cc3)co2)n1 | i | / | / | / | /
COc1ccc(S(=O)(=O)Nc2cc(Cl)ccc2OC)cc1 | / | 24.5% | 1.5% | 3.16µM* | i
Cc1cccc(CSCCNC(=O)COc2ccc(Cl)cc2)c1 | i | 9.1% | 3.9% | ? | i
Cc1nc2c(ccc3nc(NC(=O)Cc4ccccc4)sc32)s1 | i | 2.1% | 11.2µM* | ? | ?
CCOC(=O)c1ccc(NC(=O)c2ccc(-c3cccc(Cl)c3C)o2)cc1 | i | / | / | 23.5% | i
O=C(NCc1ccco1)O[C@H]1CC[C@@]23CCCN2C(=O)CCC[C@H]3C1 | i | / | / | / | /
CCC(=O)N1CCc2cc(S(=O)(=O)NCCC(=O)NC(C)c3ccccc3)ccc21 (configuration not stated) | i | / | / | 13.6% | i
Cc1ccc(-c2nc3cc(N)ccc3o2)cc1 | i | -2.4% | 11.6% | 0.0% | i
CCCCNc1cnn(-c2ccccc2)c(=O)c1Cl | i | 12.8% | -6.4% | 0.0% | i
Cc1ccc(NC(=O)CC2SC(=O)N(c3ccccc3)C2=O)cc1 (configuration not stated) | i | 5.3% | -0.6% | 20µM* | i
CCNc1nc(NC(C)C)nc(SCCOC(=O)c2ccccc2)n1 | i | -16.4% | 19.4% | 12.6µM* | i
C#CCSc1nnc(CSc2nc3ccccc3s2)n1-c1ccccc1 | i | -12.1% | 12.6% | 22.4µM* | i
CCNC(=S)N/N=C(\C)c1ccc2ccccc2c1 | / | / | -3.6% | / | /
Cc1ccc(NC(=O)C(Cc2ccccc2)NS(=O)(=O)c2ccc3c(c2)oc(=O)n3C)c(Cl)c1 (configuration not stated) | i | / | / | 1.7% | i
COc1ccc(C=O)cc1C1=CC(=O)C[C@H](c2ccc(Cl)cc2)C1 | ? | 2.8% | 21.8% | 20µM* | i
COc1ccc(/C=C2\Cc3ccccc3C2=O)cc1OC | i | 15.5% | -22.0% | 14.1% | i
O=C(COC(=O)CCCOc1ccc(Cl)cc1Cl)NCc1ccc(F)cc1 | i | 5.4% | -1.0% | 15.8µM* | ?
CCc1ccc(-n2c(=O)c3sc4ccccc4c3n(CC(=O)NC3CCCCC3)c2=O)cc1 | i | / | / | 13.0% | i
COc1ccc(NC(=O)c2cc(-c3cc(Cl)ccc3C)n[nH]2)cc1OC | i | 9.7% | / | 20µM* | i
O=C(Oc1ccc2ccc(O)cc2c1)c1ccccc1Cl | i | -11.6% | -0.8% | 14.1µM* | i
Cc1cc(C(=O)CSc2nnc(-c3ccccc3)n2C)c(C)n1C | i | -5.1% | 12.0% | -16.6% | i
CC1(c2ccc(F)cc2)OC(=O)c2c1ccc1ccccc21 (configuration not stated) | i | -12.4% | / | 12.6µM* | i
Cc1cccc(N2C(=O)CSC23C(=O)N(CC(=O)NCc2ccccc2Cl)c2ccccc23)c1 (configuration not stated) | i | -9.0% | / | -6.4% | i
COc1ccccc1N(Cc1cc2cccc(C)c2[nH]c1=O)C(=O)c1cccc(Cl)c1 | i | / | / | ? | i
CC(C)N(Cc1nc(-c2ccc(Cl)cc2)no1)C(=O)c1ccco1 | i | / | / | 35.5µM* | i
SMILES | FUS yeast rescue | aSyn rescue | Mito fusion act | TDP43 rescue | Abeta yeast res
COc1ccc([C@H]2CC(=O)C=C(c3ccccc3)C2)cc1OC | i | 0.6% | 5.3% | ? | i
COc1ccc(/C=N/NC(=O)c2ccoc2C)cc1COc1ccc(Cl)cc1 | ? | 15.0% | 22.7% | 14.1µM* | ?
Cc1cccc(OCC(=O)Nc2cccc(C(=O)OCc3cc(=O)n4nc(C(C)C)sc4n3)c2)c1 | i | / | / | 23.9% | i
Cn1nc(C(F)(F)F)c(C(=O)Nc2ccc(C(F)(F)F)cc2)c1Cl | i | -3.6% | 7.9% | 20µM* | i
Cn1ncc2c(NCc3cccc(Cl)c3)ncnc21 | i | / | / | 14.1µM* | i
COc1ccc(CSCC(=O)Nc2ccc(S(=O)(=O)N3CCCCCC3)cc2)cc1 | / | 4.2% | 15.4% | 17.8µM* | i
O=C(CSc1ccc2c(c1)OCCO2)NCCc1ccc(Cl)cc1Cl | / | ? | 20.3% | 11.2µM* | i
COc1ccc(Cl)cc1NS(=O)(=O)c1ccc2[nH]c3c(c2c1)CCCC3 | i | / | / | 12.6µM* | i
Cc1nc(-c2cccnc2)sc1C(=O)Nc1ccc(C(F)(F)F)cc1 | i | -3.6% | 21.2% | 11.2µM* | i
Cc1cccc(N2CCN(C3=NC(=O)C(=C4CCCCC4)S3)CC2)c1 | i | / | 10.0% | 7.08µM* | i
N#C/C(=C\c1ccccc1[N+](=O)[O-])c1nc(C2CC2)cs1 | / | 0.5% | 20µM* | 14.1µM* | i
O=C(COc1ccccc1C(=O)Nc1ccccc1F)Nc1ccc(Br)cc1 | / | -11.2% | / | / | /
O=[N+]([O-])c1ccc(CSc2nnc(Cc3ccccc3)o2)cc1 | i | 13.2% | 15.0% | ? | i
Cc1ccc2c(c1)c(N1CCCC1=O)c(C(=O)Nc1ccc(F)cc1F)n2C | i | -5.9% | / | 19.4% | i
Cc1nn(-c2ccccc2)c2c1N(CCCC(=O)NCc1ccc(N(C)C)cc1)C(=O)CS2 | i | / | / | 16.0% | i
CCN(c1ccccc1)S(=O)(=O)c1c(-c2ccc(C)cc2)csc1C(=O)OC | ? | -13.6% | / | -0.7% | i
O=C(COC(=O)/C=C/c1cccc(C(F)(F)F)c1)NC1CCCCCC1 | i | -0.6% | -6.9% | 24.1% | i
O=C(Nc1ccccc1Oc1ccccc1)c1ccccc1F | i | -7.6% | 25.9% | 12.6µM* | i
CC(=O)N1c2ccccc2Oc2cc3ccccc3cc21 | i | 8.9% | 29.6% | 12.6µM* | i
O=C(N/N=C/c1cccc2nccnc12)c1ccccc1O | i | ? | 2.2% | -3.2% | i
Cc1ccccc1OCC(=O)Nc1ccc(OCc2cc(=O)n3ccccc3n2)cc1 | i | / | / | 3.2% | i
Cc1cccc(/C=C/c2onc(C)c2[N+](=O)[O-])n1 | i | ? | / | 12.6µM* | i
CC(=O)C1=C(O)C(=O)N(Cc2cccnc2)C1c1ccc(C(C)C)cc1 (configuration not stated) | i | 0.2% | 4.47µM* | 7.7% | i
C#CCSc1nc2ccccc2c(=O)n1CC=C | / | 5.1% | / | / | /

Screening data as filed in PubChem.
